Source: PubChem BioAssay (The Scripps Research Institute Molecular Screening Center)
MBD2 inh – inhibitors of MBD2 binding to methylated DNA, primary screen, biochemical, TR-FRET, DNA-binding domain, human | 370,000 compounds, 0.31% hits | AID 686964, 2013 | MBD2 binding to methylated oligonucleotide | inhibition, % at 4.4 µM; in the data active = inhibition above about 13%
LEDGF integ inh – blockers of LEDGF/p75-dependent integrase strand transfer – biochemical, TR-FRET, high throughput, primary screen; TR-FRET IN-LEDGF/p75 DNA integration, Eu/Cy5; inhibition, % at 3.7 µM; 370,000 compounds, 0.64% hits; AID 743269, 2014;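 active = inhibition above the screen-wide mean plus 3 SD, cut at about 13% in these data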;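 note: signal is the Cy5 over europium emission ratio at 671 and 618 nm; 0% = plate median of compound wells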
PLC-beta3 inh – human PLC-beta3 inhibitors, primary screen, biochemical, fluorescence. 1-phosphatidylinositol 4,5-bisphosphate phosphodiesterase beta-3 (Homo sapiens), Q01970. Purified PLC-beta3, fluorogenic substrate. inhibition, % at 12.2 µM. 370,000 compounds, 0.18% hits; in the data active = inhibition above about 11%;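 note: 0% = median of compound wells on plate and 100% = full blocker control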
UHRF1 binding – UHRF1 methylated DNA binding inhibitors, primary screen, counter-screen for MBD2 inhibitor project, biochemical, TR-FRET, human UHRF1, single concentration. UHRF1 binding to methylated oligo. inhibition, % at 4.4 µM. 370,000 compounds, 0.75% hits. AID 687016, 2013;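 note: UHRF1 SRA domain binding a hemimethylated CpG hairpin DNA probe; 0% = median of test compound wells and 100% = reference inhibitor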
Target sequence (Q96T88 whole entry, looked up, the tested form may be a part): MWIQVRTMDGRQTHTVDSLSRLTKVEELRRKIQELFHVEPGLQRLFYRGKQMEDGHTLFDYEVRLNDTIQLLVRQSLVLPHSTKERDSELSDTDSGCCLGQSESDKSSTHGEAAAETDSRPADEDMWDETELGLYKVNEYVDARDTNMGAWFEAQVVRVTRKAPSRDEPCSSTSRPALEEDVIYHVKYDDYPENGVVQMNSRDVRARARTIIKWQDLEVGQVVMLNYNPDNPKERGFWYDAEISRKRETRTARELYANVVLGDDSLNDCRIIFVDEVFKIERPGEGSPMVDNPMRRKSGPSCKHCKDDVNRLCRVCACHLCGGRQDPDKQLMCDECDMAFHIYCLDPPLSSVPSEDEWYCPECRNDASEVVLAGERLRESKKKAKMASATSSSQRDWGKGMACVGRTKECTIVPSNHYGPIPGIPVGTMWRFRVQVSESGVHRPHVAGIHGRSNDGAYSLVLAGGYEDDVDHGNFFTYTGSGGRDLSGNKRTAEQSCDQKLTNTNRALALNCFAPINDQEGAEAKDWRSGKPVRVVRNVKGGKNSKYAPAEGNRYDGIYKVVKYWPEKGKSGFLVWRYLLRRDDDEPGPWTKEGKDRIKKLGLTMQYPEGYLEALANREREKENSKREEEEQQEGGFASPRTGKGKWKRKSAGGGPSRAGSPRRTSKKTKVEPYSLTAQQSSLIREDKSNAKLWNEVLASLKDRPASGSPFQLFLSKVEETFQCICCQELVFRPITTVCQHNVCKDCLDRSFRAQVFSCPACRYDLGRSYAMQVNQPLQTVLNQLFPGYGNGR
PLCg1 inh – PLC-gamma1 enzyme inhibitors, primary screen, biochemical, fluorescence, purified enzyme. 1-phosphatidylinositol 4,5-bisphosphate phosphodiesterase gamma-1 (Homo sapiens), P19174. AID 720700, 2013. inhibition, % at 12.2 µM. 370,000 compounds, 0.84% hits. fluorogenic substrate; in the data active = inhibition above about 9.5%
UHRF1 ctr MBD2 – UHRF1 methylated DNA binding inhibitors, counter-screen for MBD2 inhibitor project, biochemical, TR-FRET, human UHRF1; shares compounds with MBD2 inh; inhibition, % at 4.4 µM; UHRF1 binding to methylated oligonucleotide; 1,000 compounds, 25% hits; AID 720530, 2013;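 note: UHRF1 SRA domain binding a labeled hemimethylated CpG hairpin DNA; 0% = vehicle only and 100% = reference inhibitor with vehicle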
MBD2 confirm – inhibitors of MBD2 binding to methylated DNA, confirmation, biochemical, TR-FRET, DNA-binding domain, human. shares compounds with MBD2 inh. TR-FRET MBD2-DBD binding to methylated oligonucleotide. inhibition, % at 4.4 µM. 1,000 compounds, 26% hits; in the data active = inhibition above about 14%
* hit, by the source's call; i = inactive; . = no result given. Sampled rows, rich in hits. Any-hit rate of the full collection: about 2.4%. Cut-off read from the data, not from the text of the source, unless noted: active = inhibition above about 21%; inactive = the rest.

SMILES | MBD2 inh | LEDGF integ inh | PLC-beta3 inh | UHRF1 binding | PLCg1 inh | UHRF1 ctr MBD2 | MBD2 confirm
COc1ccc(CN2CCC(CNC(=O)NC(C)C)CC2)cc1 | -5 | 2 | 5 | 4 | 9 | . | .
COc1ccc(CNC(=O)c2ccc(-n3ccnc3)c3ccoc23)cc1OC | 14* | 1 | 0 | 23* | 1 | 12 | 13
CCCCNC(=O)NCCCN1CCN(c2ccc(F)cc2)CC1 | -8 | 1 | 0 | 0 | 2 | . | .
O=C(NNC(=O)c1cccc2ccccc12)c1ccc(Cl)c(Cl)c1 | 66* | 0 | 4 | -2 | -2 | 2 | 0
COC(=O)[C@H](C(C)C)N1CCc2nnn(Cc3ccc(C)cc3)c2-c2cc(F)ccc2S1(=O)=O | 1 | 1 | 2 | 0 | 1 | . | .
COc1cc(C(O)c2nc(-c3ccccc3)cs2)ccc1F (stereo not drawn) | 14* | 3 | -6 | -2 | 0 | 1 | 4
CCCCn1c(N)c(N(CC(C)C)C(=O)C(C)SCc2nc3sc(C)c(C)c3c(=O)[nH]2)c(=O)[nH]c1=O (stereo not drawn) | 20* | -2 | -24 | 0 | -9 | 6 | 0
Cc1ccc(OCCCC(=O)NCc2ccco2)cc1 | -5 | 4 | 4 | -5 | -2 | . | .
CCCS(=O)(=O)N1CCCC(c2nc(-c3cccc(OC)c3)no2)C1 (stereo not drawn) | 10 | -1 | -3 | -1 | -2 | . | .
CC(=O)C1=C(O)C(=O)N(c2ccc(O)cc2)C1c1ccccc1 (stereo not drawn) | 22* | -8 | -41 | -2 | -27 | 6 | 1
N#CCC(=O)Nc1ccc(C(=O)OCC(=O)c2ccc3c(c2)NC(=O)CO3)cc1 | 14* | -2 | -32 | 14 | -16 | 17 | 13*
Cc1ccc(S(=O)(=O)N2CCN(CC(=O)NC3CCCc4ccccc43)CC2)c(C)c1 (stereo not drawn) | -1 | 6 | 1 | -1 | 3 | . | .
CCOC(=O)[C@@]12CCCC3=C1N(CCC3)C(=O)[C@H]2CC(=O)NCCC(C)C | 1 | -2 | -1 | -2 | 1 | . | .
Cc1cc(C)c2c(N)c3cccc(C)c3nc2n1 | 25* | -4 | i | 29* | -367 | 38* | 41*
Cc1ccc(N2CC(C(=O)OCC(=O)Nc3ccc(Cl)cc3)CC2=O)cc1 (stereo not drawn) | -4 | 0 | -7 | 1 | 4 | . | .
O=C(NCCc1ccc(Cl)cc1)c1ccc2c(c1)ncn2C1CCCCC1 | 2 | -3 | -4 | 2 | -1 | . | .
COCCN(C(=O)COC(=O)c1cc2c(s1)CCC2)c1c(N)n(Cc2ccccc2)c(=O)[nH]c1=O | 65* | 54* | -16 | 96* | 0 | 100* | 91*
O=C(CCNC(=O)c1ccco1)NCCc1ccc(Cl)cc1 | -1 | -1 | -2 | 0 | -1 | . | .
Cc1ccc(C)c2nc(N3CCCC3)c(C#N)cc12 | -4 | -1 | -114 | -3 | -93 | . | .
COc1ccc(C(=O)N/N=C(\c2ccccc2)c2ccccn2)cc1 | -7 | 0 | 3 | 0 | 5 | . | .
C[C@@H](/C=C/C(=O)OC(C)(C)C)Sc1ccc(C(C)(C)C)cc1 | 18* | 3 | 2 | -3 | 1 | 8 | 2
O=C(NCc1cccc(Cl)c1)c1ccc(-n2ccnc2)c2ccoc12 | 14* | 0 | -2 | 22* | 0 | 7 | 8
COc1ccc(NC(=O)CCc2nnc3ccc(N4CCC(C)CC4)nn23)cc1 | 4 | -5 | -9 | 0 | -1 | . | .
O=C(OCc1cc(=O)n2ccsc2n1)c1ccccc1NCCO | 31* | -1 | -97 | 29* | -65 | 15 | 11
Cc1cccc(C(=O)NC(=O)Nc2c(C)cc(C)nc2C)c1 | 14* | 0 | -3 | 24* | 2 | 4 | 4
SMILES | MBD2 inh | LEDGF integ inh | PLC-beta3 inh | UHRF1 binding | PLCg1 inh | UHRF1 ctr MBD2 | MBD2 confirm
CCC(C#Cc1ccccc1)N(C)C(N)=NC(=O)/C=C/c1ccccc1 (stereo not drawn) | 1 | 7 | -3 | -1 | -1 | . | .
CN(CCCOC(=O)c1cc2ccccc2o1)C1CN(Cc2cn(Cc3ccc([N+](=O)[O-])cc3)nn2)S(=O)(=O)C1 (stereo not drawn) | -3 | 6 | 4 | 3 | 0 | . | .
O=C(C(=O)N1CCC(CNS(=O)(=O)c2ccccc2OC(F)(F)F)CC1)c1cccs1 | 28* | 3 | 3 | 27* | 9 | 8 | 3
COc1ccc(CNC(=O)CCS(=O)(=O)c2ccc3c(c2)oc(=O)n3C)cc1 | 39* | -1 | 4 | 1 | 4 | 5 | 3
CC(C)[C@H](NS(=O)(=O)c1ccc2c(c1)OCCO2)C(=O)OCC(=O)Nc1ccccc1 | 19* | 9 | -8 | 28* | 0 | 9 | 1
Cc1[nH][nH]c(=O)c1C(c1cc(Br)ccc1O)c1c(C)[nH][nH]c1=O | 53* | -2 | -2 | -8 | 3 | 2 | 1
Cc1ccccc1CC1(CO)CCCN(C(=O)CCN2CCCO2)C1 (stereo not drawn) | 16* | 5 | -9 | 2 | 4 | 4 | 3
C[C@H]1C2CC(OC(=O)Nc3cccc(C(F)(F)F)c3)C(C2)[C@H]2CCCCN21 (stereo partly drawn) | 3 | -1 | -3 | 0 | -1 | . | .
COc1ccc(-c2nc3ccc(C)cn3c2Cc2ccccc2C(F)(F)F)cc1OC | 14* | -2 | -26 | 21* | -20 | 8 | 6
O=C(c1ccc(N2CCOCC2)cc1[N+](=O)[O-])N1CCOCC1 | 14* | -6 | 0 | 4 | 3 | 3 | -2
COc1cc(C(=S)N2CCOCC2)cc(OC)c1OC(=O)c1ccc(F)cc1 | 3 | -4 | -3 | 1 | 2 | . | .
Brc1ccc2c(c1)-c1ccccc1C1=NCCN12 | 13 | -3 | -2 | -11 | -6 | . | .
